Measurements from PubChem BioAssay (NCI).
About 83,000 compounds went through this panel and 20% of them were active in at least one assay; those are over-represented in the sample as a whole.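 Plates (96-well) were seeded with cells, treated with compound at one concentration, and incubated for 48 hours before percent growth was determined.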 Active and inactive are the calls of the source. Rule for the calls: active = growth percent below 10; inactive = the rest.

Key:
Experiment in all cases: NCI-60 one-dose screen, 48 h (100 = growth as untreated, 0 = no growth, -100 = all killed)
Settings in all cases: 10 µM unless noted
SK-MEL-2 melanoma = tested on: SK-MEL-2 melanoma
EKVX NSCLC = tested on: EKVX NSCLC
SN12C renal = tested on: SN12C renal
UO-31 renal = tested on: UO-31 renal
TK-10 renal = tested on: TK-10 renal
ACHN renal = tested on: ACHN renal
CAKI-1 renal = tested on: CAKI-1 renal
A498 renal = tested on: A498 renal
CCRF-CEM leukemia = tested on: CCRF-CEM leukemia
MOLT-4 leukemia = tested on: MOLT-4 leukemia
SR leukemia = tested on: SR leukemia
RPMI-8226 leukemia = tested on: RPMI-8226 leukemia
OVCAR-8 ovarian = tested on: OVCAR-8 ovarian
OVCAR-4 ovarian = tested on: OVCAR-4 ovarian
SK-OV-3 ovarian = tested on: SK-OV-3 ovarian
IGROV1 ovarian = tested on: IGROV1 ovarian
OVCAR-3 ovarian = tested on: OVCAR-3 ovarian
HS 578T breast = tested on: HS 578T breast
NCI/ADR-RES ovarian = tested on: NCI/ADR-RES ovarian
OVCAR-5 ovarian = tested on: OVCAR-5 ovarian

Measured: growth

S=C1CCSC(=S)N1CCCN1C(=S)CCSC1=S
active: RPMI-8226 leukemia 3.38%
inactive: SK-MEL-2 melanoma 96.1% | EKVX NSCLC 101% | SN12C renal 75.6% | UO-31 renal 45.1% | TK-10 renal 66% | ACHN renal 44.4% | CAKI-1 renal 58.9% | A498 renal 102% | CCRF-CEM leukemia 16.7% | MOLT-4 leukemia 30.1% | SR leukemia 21% | OVCAR-8 ovarian 55.3% | OVCAR-4 ovarian 83.7% | SK-OV-3 ovarian 112% | IGROV1 ovarian 85.8% | OVCAR-3 ovarian 34.1% | HS 578T breast 83.2% | NCI/ADR-RES ovarian 80.7%

C=CC(=O)NCc1ccc(Nc2nccc(-c3ccc(N4CCCC4)c(C#N)c3)n2)cc1
active: CAKI-1 renal -1.86% | SR leukemia 5.13%
inactive: SK-MEL-2 melanoma 35.8% | EKVX NSCLC 62.8% | SN12C renal 41.3% | UO-31 renal 17.5% | TK-10 renal 37.3% | ACHN renal 20.4% | A498 renal 54% | CCRF-CEM leukemia 49.1% | MOLT-4 leukemia 20% | RPMI-8226 leukemia 46.7% | OVCAR-8 ovarian 30.8% | OVCAR-5 ovarian 75.3% | OVCAR-4 ovarian 16.2% | SK-OV-3 ovarian 29.6% | IGROV1 ovarian 25.2% | HS 578T breast 25.4% | NCI/ADR-RES ovarian 34.4%

O=C1Nc2ccccc2[C@]12CC(c1ccccc1)=NN2
inactive: SK-MEL-2 melanoma 44.9% | EKVX NSCLC 50.7% | SN12C renal 59.5% | UO-31 renal 49.5% | TK-10 renal 79.7% | ACHN renal 54.3% | CAKI-1 renal 38.7% | A498 renal 60% | CCRF-CEM leukemia 37.2% | MOLT-4 leukemia 43.2% | SR leukemia 21.6% | RPMI-8226 leukemia 39% | OVCAR-8 ovarian 65.8% | OVCAR-5 ovarian 61.7% | SK-OV-3 ovarian 57.1% | IGROV1 ovarian 33.1% | OVCAR-3 ovarian 27.7% | HS 578T breast 58.4% | NCI/ADR-RES ovarian 44.9%

O=C(Nc1cccnc1Nc1ccc(F)cc1)c1cn(Cc2cccc(Oc3ccccc3)c2)nn1
inactive: SK-MEL-2 melanoma 73.9% | EKVX NSCLC 75.9% | SN12C renal 79.2% | UO-31 renal 46.7% | TK-10 renal 98.7% | ACHN renal 83.7% | CAKI-1 renal 78% | A498 renal 60.5% | CCRF-CEM leukemia 63.2% | MOLT-4 leukemia 32% | SR leukemia 23.4% | RPMI-8226 leukemia 78.9% | OVCAR-8 ovarian 81.4% | OVCAR-4 ovarian 86.5% | SK-OV-3 ovarian 87.4% | IGROV1 ovarian 91.2% | OVCAR-3 ovarian 71.9% | HS 578T breast 69.3% | NCI/ADR-RES ovarian 37.8%

Cc1ccc2c3c(c(=O)[nH]c2c1)C1(C(C#N)=C(N)O3)c2cc(Br)ccc2-c2ccc(Br)cc21
active: EKVX NSCLC -32.9% | SN12C renal -32.3% | UO-31 renal -62.3% | TK-10 renal -36.2% | ACHN renal -15.8% | CAKI-1 renal -64.3% | A498 renal -18.8% | OVCAR-8 ovarian 0.183% | IGROV1 ovarian -13.2% | HS 578T breast -5.5%
inactive: SK-MEL-2 melanoma 32.6% | CCRF-CEM leukemia 32.6% | MOLT-4 leukemia 21.3% | SR leukemia 22.2% | RPMI-8226 leukemia 14.8% | OVCAR-5 ovarian 18.3% | SK-OV-3 ovarian 47.7% | NCI/ADR-RES ovarian 54.1%

N#CCSc1nnc2n(Cc3ccccc3)c(=O)c3c4c(sc3n12)CCCC4
inactive: SK-MEL-2 melanoma 96% | EKVX NSCLC 94.1% | SN12C renal 96.8% | UO-31 renal 76.2% | TK-10 renal 103% | ACHN renal 106% | CAKI-1 renal 86.2% | A498 renal 93.4% | CCRF-CEM leukemia 86.5% | MOLT-4 leukemia 90.7% | SR leukemia 94.8% | OVCAR-8 ovarian 95.1% | OVCAR-4 ovarian 101% | SK-OV-3 ovarian 107% | IGROV1 ovarian 74.2% | OVCAR-3 ovarian 98.5% | HS 578T breast 95.3% | NCI/ADR-RES ovarian 91%
active: RPMI-8226 leukemia -61.3%

CCn1c(=S)[nH]c2c(=O)n(C)c(=O)n(C)c21
inactive: SK-MEL-2 melanoma 103% | EKVX NSCLC 95.1% | SN12C renal 101% | UO-31 renal 93.9% | TK-10 renal 108% | ACHN renal 97.6% | CAKI-1 renal 102% | A498 renal 113% | CCRF-CEM leukemia 102% | MOLT-4 leukemia 98.2% | SR leukemia 110% | RPMI-8226 leukemia 101% | OVCAR-8 ovarian 101% | OVCAR-5 ovarian 104% | SK-OV-3 ovarian 107% | IGROV1 ovarian 102% | OVCAR-3 ovarian 121% | HS 578T breast 160% | NCI/ADR-RES ovarian 103%

Nc1ncnc2c1N=C(c1ccc(Cl)cc1)CC(c1ccc3c(c1)OCO3)N2 (stereo not drawn)
active: CCRF-CEM leukemia -54.1%
inactive: SK-MEL-2 melanoma 52% | EKVX NSCLC 94.6% | SN12C renal 97.2% | UO-31 renal 80.5% | TK-10 renal 111% | ACHN renal 87.6% | CAKI-1 renal 84.1% | A498 renal 99.5% | MOLT-4 leukemia 71.5% | SR leukemia 77.3% | RPMI-8226 leukemia 60.3% | OVCAR-8 ovarian 91.7% | OVCAR-5 ovarian 85.6% | SK-OV-3 ovarian 21% | IGROV1 ovarian 46% | OVCAR-3 ovarian 85.5% | HS 578T breast 93.8% | NCI/ADR-RES ovarian 98.2%

COc1ccc(-c2csc(NC(=O)CSc3nc(-c4ccccc4)cc(=O)[nH]3)n2)cc1
inactive: SK-MEL-2 melanoma 59.7% | EKVX NSCLC 58.1% | SN12C renal 80.3% | UO-31 renal 65.6% | TK-10 renal 78.9% | ACHN renal 63% | CAKI-1 renal 74.7% | A498 renal 64.7% | CCRF-CEM leukemia 57.9% | MOLT-4 leukemia 14.4% | SR leukemia 61.1% | RPMI-8226 leukemia 41.8% | OVCAR-8 ovarian 70.8% | OVCAR-5 ovarian 94.3% | OVCAR-4 ovarian 54.2% | SK-OV-3 ovarian 91% | IGROV1 ovarian 71.6% | HS 578T breast 84.6% | NCI/ADR-RES ovarian 51.3%

COP(=O)(OC)C(C)(C)CC(=O)CC(C#N)(C#N)C(C#N)C#N
inactive: SK-MEL-2 melanoma 118% | EKVX NSCLC 99.4% | SN12C renal 99.6% | UO-31 renal 85.1% | TK-10 renal 104% | ACHN renal 100% | CAKI-1 renal 96.4% | A498 renal 121% | MOLT-4 leukemia 104% | SR leukemia 95.5% | RPMI-8226 leukemia 87.8% | OVCAR-8 ovarian 105% | OVCAR-5 ovarian 94.4% | OVCAR-4 ovarian 116% | SK-OV-3 ovarian 101% | IGROV1 ovarian 110% | HS 578T breast 104% | NCI/ADR-RES ovarian 98.4%
active: CCRF-CEM leukemia -30.3%

O=C(CCCCCCN1CC(=O)N2[C@H](c3cc(Br)cs3)c3[nH]c4ccccc4c3C[C@H]2C1=O)NO
active: MOLT-4 leukemia 9.39%
inactive: SK-MEL-2 melanoma 50% | EKVX NSCLC 75.4% | SN12C renal 53.7% | UO-31 renal 39.6% | TK-10 renal 32% | ACHN renal 47.8% | CAKI-1 renal 43.7% | A498 renal 58.6% | CCRF-CEM leukemia 23.9% | SR leukemia 17.2% | RPMI-8226 leukemia 11.8% | OVCAR-8 ovarian 28% | OVCAR-5 ovarian 38% | SK-OV-3 ovarian 61.9% | IGROV1 ovarian 40.7% | OVCAR-3 ovarian 38.4% | HS 578T breast 44.8% | NCI/ADR-RES ovarian 78.9%

Cc1nc2ncnc(Cl)c2[nH]1
inactive: SK-MEL-2 melanoma 104% | EKVX NSCLC 103% | SN12C renal 99.7% | UO-31 renal 88.3% | TK-10 renal 94.4% | ACHN renal 109% | CAKI-1 renal 94.7% | A498 renal 97.3% | CCRF-CEM leukemia 87.7% | MOLT-4 leukemia 94.7% | SR leukemia 98.3% | RPMI-8226 leukemia 82.4% | OVCAR-8 ovarian 95.4% | OVCAR-5 ovarian 109% | OVCAR-4 ovarian 106% | SK-OV-3 ovarian 105% | IGROV1 ovarian 106% | HS 578T breast 110% | NCI/ADR-RES ovarian 108%

C=C1C(=O)O[C@H]2[C@H]1CC/C(COC(=O)CSCCSCC(=O)OC/C1=C/CC[C@@]3(C)O[C@H]3[C@H]3OC(=O)C(=C)[C@@H]3CC1)=C\CC[C@@]1(C)O[C@@H]21
active: SN12C renal -10.4% | UO-31 renal 7.85% | ACHN renal 2.6% | CAKI-1 renal 9.17% | CCRF-CEM leukemia -41.5% | MOLT-4 leukemia -22.5% | SR leukemia -22.6% | RPMI-8226 leukemia -29.7% | OVCAR-8 ovarian 4.46% | IGROV1 ovarian -9.6% | OVCAR-3 ovarian -12.1%
inactive: SK-MEL-2 melanoma 70% | EKVX NSCLC 11% | TK-10 renal 16.6% | A498 renal 88.7% | OVCAR-5 ovarian 21.8% | SK-OV-3 ovarian 89.3% | HS 578T breast 32.6% | NCI/ADR-RES ovarian 59.5%

C1=CN2CC(c3ccccc3)=NNC2c2ccccc21 (stereo not drawn)
inactive: SK-MEL-2 melanoma 89.7% | EKVX NSCLC 73.4% | SN12C renal 88.8% | UO-31 renal 53.8% | TK-10 renal 120% | ACHN renal 85.7% | CAKI-1 renal 65.2% | A498 renal 104% | CCRF-CEM leukemia 88.3% | MOLT-4 leukemia 40.2% | SR leukemia 97% | RPMI-8226 leukemia 69.8% | OVCAR-8 ovarian 92% | OVCAR-5 ovarian 106% | SK-OV-3 ovarian 92.2% | IGROV1 ovarian 22.8% | OVCAR-3 ovarian 81.5% | HS 578T breast 86.7% | NCI/ADR-RES ovarian 80.6%

COc1ccc(/C=N/C2=C(C#N)C(c3cccc(Cl)c3)c3c(ccc4ccccc34)O2)cc1 (stereo not drawn)
inactive: SK-MEL-2 melanoma 51.2% | EKVX NSCLC 33.9% | SN12C renal 39.6% | UO-31 renal 43% | TK-10 renal 82% | ACHN renal 31% | CAKI-1 renal 20.3% | CCRF-CEM leukemia 16.9% | MOLT-4 leukemia 21.8% | SR leukemia 17.7% | RPMI-8226 leukemia 17.4% | OVCAR-8 ovarian 47.1% | OVCAR-5 ovarian 62.3% | SK-OV-3 ovarian 52.4% | IGROV1 ovarian 32.9% | OVCAR-3 ovarian 12.5% | HS 578T breast 15.9% | NCI/ADR-RES ovarian 22.1%
active: A498 renal -4.91%

COc1ccc(OC)c(C(=O)/C=C/c2cc3c(c(OC)c2OC)OCO3)c1
inactive: SK-MEL-2 melanoma 83.6% | EKVX NSCLC 73% | SN12C renal 74.7% | UO-31 renal 63.6% | TK-10 renal 122% | ACHN renal 68% | CAKI-1 renal 52% | A498 renal 69.9% | CCRF-CEM leukemia 40.1% | MOLT-4 leukemia 52.8% | SR leukemia 17.8% | OVCAR-8 ovarian 58.1% | OVCAR-5 ovarian 121% | SK-OV-3 ovarian 79.1% | IGROV1 ovarian 71.5% | OVCAR-3 ovarian 59.4% | HS 578T breast 75.9% | NCI/ADR-RES ovarian 63.1%
active: RPMI-8226 leukemia 6.09%
